HT1080 IDH1KD tx – HT-1080 IDH1 knockdown cell toxicity (counter line) | 360,000 tested, 2% active | AID 686971 | HT-1080 IDH1 knockdown viability, ATP luminescence, 48 h | Potency, µM (doses to about 46.1 µM), without a hit: at the highest dose activity, negative = toxicity, usual class: cytotoxic;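 further: potency means the concentration at half of the fitted maximal effect; 0% = DMSO wells and -100% = cell-free medium wells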
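IDH1KD HT-1080 cells, 750/well, RPMI + 5% FBS; compound pinned after 2 h settling; 48 h, 37 °C; CellTiter-Glo luminescence; % activity normalised to DMSO and no-cell wells; curves fitted, classed by r2 and efficacy.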
DT40 TDP1 no CPT – qHTS for Inhibitors of human tyrosyl-DNA phosphodiesterase 1 (TDP1): qHTS in cells in absence of CPT; DT40 Tdp1-/- hTDP1 cells, no CPT, ATP luminescence, 48 h; Potency, µM (doses to about 46.2 µM), for the others: at the top dose activity change, negative = growth inhibition, actives largely listed as inhibitors; 420,000 tested, 15% active; further: potency means the concentration at half of the fitted maximal effect; nearly all actives have a fitted effect of over 55% in size
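Compound effects on proliferation are scored in DT40 Tdp1-/-;hTDP1 cells in the absence of CPT. ATP levels (CellTiter-Glo luminescence) are recorded after a ≥48 hr, 37 °C incubation.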
IL-1B inflam inh – blocks inflammasome-driven IL-1 beta release. THP-1 LPS/ATP IL-1B secretion, AlphaLISA, 16 h; active compounds read low. activity change, % at 57.5 µM. 360,000 tested, 4.7% active. AID 743279; in the data active means activity change below about -50%; inconclusive means mostly about -30% to -49%
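Secreted IL-1B measured by AlphaLISA bead assay after 16 h compound exposure of THP-1 cells; compounds (final up to 57.5 uM) added 1 h before LPS (250 ng/mL) and ATP (1.25 mM) stimulation; lower signal means less secretion.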
HT1080NT lethal – kills 2HG-producing HT-1080-NT fibrosarcoma cells; AID 686970; 360,000 tested, 1.6% active; HT-1080-NT fibrosarcoma viability, CellTiter-Glo ATP luminescence, 48 h; Potency, µM (titrated, usually from 46.1 µM), for inactives: at the top dose activity, negative = less viability, hits mostly cytotoxic;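 further: NT is the 2HG producing partner of a matched IDH1 knockdown line; potency means the concentration at half of the fitted maximal effect; 0% = DMSO-treated cells and -100% = media-only wells without cells; nearly all actives have a fitted effect of over 55% in size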
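Luminescent CellTiter-Glo readout after 48 hours of compound exposure at 37 degrees C defined viability of HT-1080-NT cells. Activity was normalized to DMSO wells and cell-free media wells; concentration-response curves were fitted and assigned curve classes.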
DT40 TDP1 CPT – growth inhibition of DT40 Tdp1-/-;hTDP1 cells with camptothecin (screen for TDP1 inhibitors); 420,000 tested, 12% active; chicken DT40 Tdp1-/-;hTDP1 cells + 20 nM CPT, ATP luminescence, 48 h; AID 686979; Potency, µM (doses to about 46.2 µM), inactives show top-dose activity change, negative = growth inhibition, usual class: inhibitors; further: potency means the concentration at half of the fitted maximal effect; nearly all actives have a fitted effect of over 55% in size
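Chicken DT40 Tdp1-/- cells stably complemented with human TDP1 were seeded at 400 cells/well in medium containing 20 nM camptothecin, exposed to pin-transferred compounds, and grown at 37 °C for at least 48 hr. Viability was read as ATP luminescence.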
* = called active by the depositor; [ ] = another dose, or the depositor's remark. Compounds with a hit are over-represented: about 19% of the library has one in this group of screens. Unless noted, the call rests on the fitted dose curve; in most records, active means well fitted curve in the direction sought with a large enough effect; inconclusive means small, poorly fitted or top-dose-only effect, or another doubt; inactive means no such curve, though single readings can be large; an effect the other way counts as inactive or inconclusive. Unless noted, on the % scale 0 is the no-effect control and ±100 the full control effect.

What do the screens show for `CCCC(=O)NCCCc1nc2ccccc2n1C`?
HT1080 IDH1KD tx: 12%; DT40 TDP1 no CPT: 3%; IL-1B inflam inh: 5; HT1080NT lethal: 9%; DT40 TDP1 CPT: -15%

What do the screens show for `Cc1cc(=S)c2ccccc2[nH]1`?
HT1080 IDH1KD tx: -21%; DT40 TDP1 no CPT: -15%; IL-1B inflam inh: -86*; HT1080NT lethal: inconclusive; DT40 TDP1 CPT: inconclusive

Results for COCc1ccc(C(=O)OC(C)C(=O)Nc2c(C)n(C)n(-c3ccccc3)c2=O)cc1 (centres undefined) ?
HT1080 IDH1KD tx: 13%; DT40 TDP1 no CPT: 6%; IL-1B inflam inh: 3; HT1080NT lethal: 3%; DT40 TDP1 CPT: -4%

How did COc1ccc(-c2nnc(SCC(=O)c3[nH]c(C)c(C(C)=O)c3C)o2)cc1 do in these assays?
HT1080 IDH1KD tx: -11%; DT40 TDP1 no CPT: 18µM*; IL-1B inflam inh: 49; HT1080NT lethal: -7%; DT40 TDP1 CPT: 13µM*

Results for Cc1ccc(Nc2cc(C)nc3nc(Cc4ccc(Cl)cc4)nn23)cc1 ?
DT40 TDP1 no CPT: 15µM*; DT40 TDP1 CPT: 18µM*

How did Cc1ccc(CN(C)C(=O)C2CCC(=O)N(C3CCCCCC3)C2)cc1 (centres undefined) do in these assays?
HT1080 IDH1KD tx: 1%; DT40 TDP1 no CPT: -27%; IL-1B inflam inh: -13; HT1080NT lethal: 8%; DT40 TDP1 CPT: 9%

What do the screens show for `CC(C)c1nnc(NC(=O)CCC(=O)NC2CC2)s1`?
HT1080 IDH1KD tx: 12%; DT40 TDP1 no CPT: -1%; IL-1B inflam inh: 13; HT1080NT lethal: 6%; DT40 TDP1 CPT: 9%

How did COc1ccc(NC(=O)c2cc([N+](=O)[O-])ccc2O)cc1 do in these assays?
HT1080 IDH1KD tx: inconclusive; DT40 TDP1 no CPT: 5.8µM*; IL-1B inflam inh: 3; HT1080NT lethal: 21µM*; DT40 TDP1 CPT: 8.2µM*

What do the screens show for `CCOc1ccc(OCCSc2nc3ccccc3c(=O)[nH]2)cc1`?
HT1080 IDH1KD tx: inconclusive; DT40 TDP1 no CPT: inconclusive; IL-1B inflam inh: 26; HT1080NT lethal: -1%; DT40 TDP1 CPT: inconclusive

How did CCOc1ccc(CN(C)c2nc(-c3cccnc3)nc3ccccc23)cc1OC do in these assays?
HT1080 IDH1KD tx: inconclusive; DT40 TDP1 no CPT: inconclusive; IL-1B inflam inh: -93*; HT1080NT lethal: -30%; DT40 TDP1 CPT: 13µM*

How did O=C(Cc1ccc(Cl)c(Cl)c1)NNC(=S)NCC1CCCO1 (centres undefined) do in these assays?
HT1080 IDH1KD tx: -4%; DT40 TDP1 no CPT: -2%; IL-1B inflam inh: -7; HT1080NT lethal: 17%; DT40 TDP1 CPT: -3%

What do the screens show for `CN(C)c1nc(OCCNC(=O)COc2ccccc2Cl)nc(N(C)C)n1`?
HT1080 IDH1KD tx: 15%; DT40 TDP1 no CPT: 10µM*; IL-1B inflam inh: 12; HT1080NT lethal: 23%; DT40 TDP1 CPT: inconclusive

Results for CC(C)NC(=O)c1cc(C2CCCCN2C(=O)OCCF)on1 (centres undefined) ?
HT1080 IDH1KD tx: 18%; DT40 TDP1 no CPT: 6%; IL-1B inflam inh: -67*; HT1080NT lethal: 0%; DT40 TDP1 CPT: -1%

Results for CCSc1nnc(-c2ccc(Cl)cc2)c2ccccc12 ?
HT1080 IDH1KD tx: 2%; DT40 TDP1 no CPT: inconclusive; IL-1B inflam inh: -4; HT1080NT lethal: 2%; DT40 TDP1 CPT: inconclusive

What do the screens show for `COc1ccc(N2CCN(C(CNC(=O)c3ccc(OC)c(OC)c3)c3cccnc3)CC2)cc1` (centres undefined)?
DT40 TDP1 no CPT: inconclusive; DT40 TDP1 CPT: -17%

How did CC1CCCN(C(=O)CSc2ncccn2)C1 (centres undefined) do in these assays?
HT1080 IDH1KD tx: 7%; DT40 TDP1 no CPT: -5%; IL-1B inflam inh: 27; HT1080NT lethal: -1%; DT40 TDP1 CPT: 12%

Results for Cc1cc2c3c([nH]c2cc1S(=O)(=O)N1CCC2(CC1)OCCO2)CCCC3=O ?
HT1080 IDH1KD tx: -15%; DT40 TDP1 no CPT: inconclusive; IL-1B inflam inh: 10; HT1080NT lethal: -23%; DT40 TDP1 CPT: inconclusive

How did Cc1ccc(C(=O)NNC(=O)CSc2nnc(-c3ccncc3)n2C)cc1 do in these assays?
HT1080 IDH1KD tx: 2%; DT40 TDP1 no CPT: 0%; IL-1B inflam inh: -17; HT1080NT lethal: 6%; DT40 TDP1 CPT: -3%

How did CN(C)S(=O)(=O)c1ccc(N2CCCC2)c(C(=O)NNC(=O)COc2ccccc2F)c1 do in these assays?
HT1080 IDH1KD tx: 7%; DT40 TDP1 no CPT: -21%; IL-1B inflam inh: -4; HT1080NT lethal: 3%; DT40 TDP1 CPT: -3%

What do the screens show for `Cc1cccc(OCC(O)Cn2c(N3CCCCC3)nc3c2c(=O)n(C)c(=O)n3C)c1` (centres undefined)?
HT1080 IDH1KD tx: 0%; DT40 TDP1 no CPT: 16µM*; IL-1B inflam inh: 40; HT1080NT lethal: -4%; DT40 TDP1 CPT: inconclusive

What do the screens show for `Cc1ccc(S(=O)(=O)Nc2ccc3c(c2)C(=O)N([C@H](C)CO)C[C@H](C)[C@@H](CN(C)C(=O)Nc2ccc(C(F)(F)F)cc2)O3)cc1`?
HT1080 IDH1KD tx: -29%; DT40 TDP1 no CPT: inconclusive; IL-1B inflam inh: inconclusive; HT1080NT lethal: -20%; DT40 TDP1 CPT: inconclusive

Results for CC(C)(C)NC(=O)C(c1ccsc1)N(CCc1ccccc1)C(=O)Cn1nnc2ccccc21 (centres undefined) ?
HT1080 IDH1KD tx: 2%; DT40 TDP1 no CPT: -30%; IL-1B inflam inh: 26; HT1080NT lethal: -6%; DT40 TDP1 CPT: inconclusive

What do the screens show for `Cc1ccc(NC(=O)Cn2c(=O)n(CCCCCC(=O)NCc3ccc(F)cc3)c(=O)c3sccc32)cc1C`?
DT40 TDP1 no CPT: 6.5µM*; DT40 TDP1 CPT: inconclusive

How did Cc1ccc(C)c(CSC2=NCCN2C(=O)Cc2ccc([N+](=O)[O-])cc2)c1 do in these assays?
HT1080 IDH1KD tx: -27%; DT40 TDP1 no CPT: 18µM*; IL-1B inflam inh: inconclusive; HT1080NT lethal: inconclusive; DT40 TDP1 CPT: inconclusive

Results for COc1ccc(C(=O)N(Cc2cc3cccc(C)c3nc2N(C)C)CC2CCCO2)cc1 (centres undefined) ?
DT40 TDP1 no CPT: -4%; DT40 TDP1 CPT: -3%[9.04 µM]

What do the screens show for `CC(C)OCc1cc(CN2CCN(c3ccccc3)CC2)c(O)c2ncccc12`?
DT40 TDP1 no CPT: 3.3µM*; DT40 TDP1 CPT: 4.6µM*
